Assay results from PubChem BioAssay AID620 (Sanford-Burnham Center for Chemical Genomics, 2007).
In all, about 87,000 compounds went through this assay and about 360 (0.41%) were called active. Only a selection was taken, and actives are over-represented in it overall. Unmarked numbers belong to inactive results. Cut-off read from the data, not from the text of the source: active = cytotoxicity above about 50%; inactive = the rest.

Assay: cytotoxicity in HT1080 fibrosarcoma cells, cell-based, fluorescence readout (AID 620);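 note: cells exposed to compound overnight then 4 h with Alamar Blue; 0% = vehicle DMSO and 100% = killing control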
Details: HT1080 viability, at 10 µM, active compounds read high

Row | SMILES | cytotoxicity
1 | COC(=O)[C@@]1(Cc2ccc(F)cc2)[C@H]2c3cc(C(=O)N4CCCC4)n(CCc4ccc(O)c(O)c4)c3C[C@H]2CN1C(=O)c1ccccc1 | -15.9%
2 | Cc1cccc(-c2nnc3n2N=C(c2ccccc2)CS3)c1 | 5.5%
3 | COc1ccc(CCn2nnnc2C(C(C)C)N2CCC(C(N)=O)CC2)cc1OC (stereo unspecified) | 6%
4 | Cc1c(C(=O)OCc2ccccc2)[nH]c2c1C(=O)CC(c1ccco1)C2 (stereo unspecified) | 67.8% (active)
5 | COc1ccc(NC(=O)c2cc(CN3C(=O)c4ccccc4C3=O)ccc2OC)cn1 | -0.1%
6 | COC(=O)CNC(=O)[C@@]1(C)C=C[C@@H](Cc2ccccc2)N1C(=O)OC | 89.9% (active)
7 | COc1ccccc1N(CC(=O)NC1CCCCC1)S(C)(=O)=O | -0.7%
8 | CCOC(=O)CS(=O)(=O)c1ccccc1 | -4.5%
9 | Cc1ccc(C(=O)c2nocc2C(=O)c2cccs2)cc1 | -9.5%
10 | CCOCCOC(=O)c1[nH]c2c(c1C)C(=O)CC(c1ccc(N(C)C)cc1)C2 (stereo unspecified) | -3.6%
11 | CCC(=O)Nc1nonc1-c1nc2ccccc2n1Cc1cccc2ccccc12 | 56.3% (active)
12 | CCOC(=O)C(C)Oc1cccc2c(=O)n(CC(=O)NCc3ccco3)ccc12 (stereo unspecified) | 65.3% (active)
13 | CCN(CC)S(=O)(=O)c1cccc(C(=O)Nc2ccc(Cl)cn2)c1 | -7.6%
14 | COc1ccc(C)c(S(=O)(=O)Nc2ccc(OCC(=O)O)cc2)c1 | -3.4%
15 | CCOc1ccc(C(=O)N2CCCC2)cc1OC | 4.1%
16 | Cc1cc(C)c2nc(SCC(=O)N3CC(=O)Nc4ccccc43)c(C#N)cc2c1 | 70.8% (active)
17 | O=C1CC(c2cccs2)c2cc3c(cc2N1)OCCO3 (stereo unspecified) | -3.6%
18 | Nc1nc(SCC(=O)Nc2ccccc2-c2ccccc2)n[nH]1 | 0.1%
19 | COC(=O)[C@@]1(Cc2ccccc2)[C@H]2c3cc(C(=O)N(C)C)n(Cc4ccc(S(C)(=O)=O)cc4)c3C[C@H]2CN1C(=O)c1ccccc1 | 2.9%
20 | CCN(CC)c1ccc(NC(=O)c2c(OC)cccc2OC)c(C)c1 | -1.4%
21 | CN(C)c1ccc(C(=O)c2ccc(N(C)C)c3ccccc23)cc1 | 69.6% (active)
22 | Cc1cc(=O)oc2cc(OCC3CC(c4ccccc4Cl)=NO3)ccc12 (stereo unspecified) | 63.5% (active)
23 | CCOc1ccccc1-c1nc(-c2cc3ccccc3nc2OC)no1 | -4.6%
24 | CCC(C)(C)n1c(=O)[nH]c2c(c1=O)CCC2 | 25.2%
25 | CCN1C(=O)/C(=C/N2CCc3ccccc32)SC1=S | 5.1%
26 | N#CC1=C(N)C(C#N)(C#N)[C@H](c2ccoc2)[C@H]2CN(Cc3ccccc3)CC=C12 | 66.1% (active)

Row | SMILES | cytotoxicity
27 | NC(=O)c1nsc(C(=O)N(CC(=O)NCc2ccc3c(c2)OCO3)C2CCCCC2)c1N | -0.4%
28 | COC(=O)c1[nH]c2c(c1C)C(=O)CC(c1cc(OC)ccc1OC)C2 (stereo unspecified) | -2.1%
29 | COc1ccc(Cl)cc1N(CC(=O)Nc1ccccc1C(=O)NCc1ccco1)S(C)(=O)=O | 4.2%
30 | CC(NS(=O)(=O)c1ccc(OCC(=O)N2CCOCC2)cc1)c1ccccc1 (stereo unspecified) | 0.3%
31 | CCOc1ccccc1-n1c(SCC(N)=O)nnc1-c1cccnc1 | 7.9%
32 | CC(=O)N(Cc1ccc(F)cc1)C1=C(NCc2ccccc2)C(=O)c2ccccc2C1=O | 92.6% (active)
33 | CCCCCCC(C)n1[nH]c(=O)c2c(C)cc(=O)[nH]c21 (stereo unspecified) | -5%
34 | CCN1CCN(c2ncc3c(n2)CC(c2ccc(OC)c(OC)c2)CC3=O)CC1 (stereo unspecified) | -13%
35 | c1ccc(-c2cn3c(n2)CCc2ccc4cccnc4c2-3)cc1 | 37%
36 | CC(/C=N/NC(=O)c1n[nH]c2c1CCC2)=C\c1ccccc1 | 71.7% (active)
37 | COc1cc(C(=O)Nc2nc3ccccc3[nH]2)cc(OC)c1OC | -3.2%
38 | O=C(OCC#CCSc1nnc(-c2ccc([N+](=O)[O-])cc2)o1)c1cccs1 | -10.8%
39 | COc1ccc(CN(Cc2cccnc2)S(=O)(=O)c2ccc(-n3cnnn3)c(C)c2)cc1OC | -6.9%
40 | CSc1nc2ccc(S(=O)(=O)N(C)C)cc2s1 | -0.9%
41 | Cc1ccc2[nH]c(=O)c(CN(Cc3ccco3)C(=O)c3cccs3)cc2c1 | 4.9%
42 | Cc1cc(C(=O)CSc2nncs2)c(C)n1-c1ccc2c(c1)OCO2 | 24.4%
43 | COc1ccc(OCCSc2nnc3sc4ccccc4n23)cc1 | -2.4%
44 | CCOC(=O)c1[nH]c(C)c(C(=O)NCc2ccc(C)cc2)c1C | -8.9%
45 | Nc1ccc2c(c1)C(=O)C(=O)c1ccccc1-2 | 92.7% (active)
46 | O=c1ccc(Cc2ccccn2)n[nH]1 | -6.4%
47 | COc1ccc(C)cc1NC(=O)CNC(=O)Cn1ccc2ccccc2c1=O | 7.1%
48 | CC(C)=CCC/C(C)=C/CCC(C)NCCN1CCNCC1 (stereo unspecified) | 6.9%
49 | O=C1NCCCC1C(=O)N1CCN(C(=O)c2ccco2)CC1 (stereo unspecified) | 1.1%
50 | Cc1nnc(Sc2nc3c(c(=O)[nH]c(=O)n3C)n2Cc2ccccc2Cl)s1 | 1%
51 | Cc1cc(C)cc(C(=O)N2CC(C)OC(C)C2)c1 (stereo unspecified) | -14.9%
52 | N#CC1=C(c2ccccc2)N=P(N2CCOCC2)(N2CCOCC2)N=C1N1CCOCC1 | -10.4%

Row | SMILES | cytotoxicity
53 | COc1cccc(C(c2sc3nc(C)nn3c2O)N2CCc3ccccc3C2)c1 (stereo unspecified) | -7.4%
54 | COc1nnc(-c2ccc(C)c(S(=O)(=O)NCCO)c2)c2ccccc12 | 12.8%
55 | CN(C)S(=O)(=O)c1ccc(S(=O)(=O)N(CC(=O)Nc2ccccc2)Cc2ccco2)cc1 | 4.9%
56 | Fc1ccc(C2=Nn3c(nnc3-c3n[nH]c4c3CCC4)SC2)cc1 | 5.8%
57 | CCOC(=O)c1cccc(NC(=O)CSc2nnc(-c3cccnc3)n2CC)c1 | 12.7%
58 | Cc1c(C(=O)OC2CCC(C)CC2)[nH]c2c1C(=O)CCC2 (stereo unspecified) | 0.6%
59 | COc1cc2c(cc1OC)C(c1cccc(OC)c1OC)CC(=O)N2 (stereo unspecified) | -0.5%
60 | CN1CC[n+]2c(CN3C(=O)c4ccccc4C3=O)csc21 | 15.5%
61 | COc1cc(C(=O)Nc2cccc3cccnc23)cc(OC)c1OC | 5.4%
62 | COc1ccc(C(C)=O)cc1COC(=O)c1c(C)noc1C | 14%
63 | Cn1c(=O)c2c(nc(CN3CCN(c4ccccc4)CC3)n2CCN2CCOCC2)n(C)c1=O | 8.9%
64 | Cc1noc(C)c1CSc1nc2ccccc2c(=O)n1-c1ccc(Cl)cc1 | -2.7%
65 | CCCOc1ccccc1C1CC(=O)NC2=C1C(=O)CCC2 (stereo unspecified) | 39.4%
66 | CN(C)c1ccc(C(=O)C(O)c2ccccc2)cc1 (stereo unspecified) | -14%
67 | CN(C)c1ccc(-c2nn3c(-c4ccccc4Cl)nnc3s2)cc1 | 57.2% (active)
68 | Cc1ccc(N=Nc2c(C)[nH][nH]c2=O)c(C)c1 | 1.8%
69 | O=C(Nc1ccccn1)C(=O)N1CCCCC1 | 4.7%
70 | COc1cc(C(=O)Nc2nc3ccccc3s2)ccc1OCc1c(C)noc1C | -13%
71 | O=c1nc(N2CCOCC2)ccn1Cc1ccc(Br)cc1 | -6.8%
72 | O=C1C2CC=C(Cl)CC2C(=O)N1c1ncn[nH]1 (stereo unspecified) | -1.3%
73 | O=C(c1cc(-c2ccccc2)nc2ccccc12)N1CCN(c2ccccn2)CC1 | -0.4%
74 | CC(C)(C)NC(=O)Cn1nnnc1-c1nonc1N | 0.2%
75 | CCOc1ccccc1C1CC(=O)Nc2cc3c(cc21)OCCO3 (stereo unspecified) | 68.1% (active)
76 | COC(=O)c1ccc(Oc2cc(C)nc(-n3nc(C)cc3C)n2)cc1 | 68.3% (active)
77 | COc1ccc(NC(=O)/C(Cl)=C(/Cl)S(=O)Cc2ccc(C)cc2)cn1 (stereo unspecified) | 92.3% (active)
78 | COC1=C(OC)c2ccccc2C(C(=O)O)N/C1=C(/C)Nc1ccncc1 (stereo unspecified) | -1%

Row | SMILES | cytotoxicity
79 | COc1ccc(CNC(=O)CSc2nc(-c3ccccc3)cc(-c3cccs3)c2C#N)cc1 | -13.6%
80 | COc1ccc(OCC(=O)Nc2nc3ccccc3[nH]2)cc1 | -8.8%
81 | CCOc1ccccc1NC(=O)N1CCC(c2nc3ccc(C)cc3[nH]2)CC1 | -20.4%
82 | CCOCCCNC(=O)c1ccc(OC)cc1 | -2.5%
83 | CCOc1ccc(Br)cc1/C(C)=N\NC1=NCCN1 | 12.3%
84 | CC(=O)N=c1sc2ccccc2n1C | -2.3%
85 | COc1cc(CC(=O)Oc2ccc3c(c2)OCO3)cc(OC)c1OC | 2.2%
86 | COn1c(=O)c(-c2cccs2)[n+]([O-])c2ccccc21 | -15.3%
87 | O=C(NCCc1c[nH]c2ccccc12)c1cnc2sccn2c1=O | -1.9%
88 | COc1ccc(Cl)cc1NS(=O)(=O)c1ccc(OC)c(OC)c1 | -2.2%
89 | CCCCn1c(N)c(N(CC)C(=O)c2ccc3c(c2)S(=O)(=O)c2ccccc2C3=O)c(=O)[nH]c1=O | -1.2%
90 | O=C(Nc1ccc(N2CCOCC2)c(Cl)c1)c1ccc(Br)o1 | 51.4% (active)
91 | Cc1cc(C(=O)OCC(=O)N2CCN(C(=O)c3ccco3)CC2)c(C)n1-c1ccc(F)cc1 | -4.9%
92 | CCn1c(SCC(=O)c2cc(C)n(C)c2C)nnc1-c1ccccc1 | 15.3%
93 | COc1ccccc1NC(=O)N(Cc1ccco1)Cc1cc2ccc(C)c(C)c2[nH]c1=O | 58.4% (active)
94 | CC1CCN(S(=O)(=O)c2ccc3c(c2)C(=NO)c2cc(S(=O)(=O)N4CCC(C)CC4)ccc2-3)CC1 | 4.2%
95 | N#CCSc1nnc(Cc2cccs2)n1C1CCCCC1 | 11.1%
96 | O=S(=O)(c1ccc2c(c1)nc(COc1ccc(Cl)cc1)n2CC1CCCO1)N1CCOCC1 (stereo unspecified) | 96.6% (active)
97 | Cc1cc(C)cc(N(CC(=O)N2CCN(Cc3ccccc3)CC2)S(=O)(=O)c2c(C)noc2C)c1 | -0.8%
98 | COc1cc2c(cc1OC)C1Cc3ccc(OC)c(OC)c3CN1CC2 (stereo unspecified) | -0.8%
99 | O=C(c1cccs1)c1no[n+]([O-])c1C(=O)c1cccs1 | 73.8% (active)
100 | CCCC1(C)SC(NC(C)=O)=NN1C(C)=O (stereo unspecified) | -1.8%
101 | Cc1cccc(N2CCN(C(=O)c3ccncc3)CC2)c1C | 21.3%
